Measurements reported in PubChem BioAssay.
The source made the active and inactive calls.

Experiments:
[1] = test system: Plasmodium falciparum Sir2 (PF13_0152, Sir2A); experiment: Plasmodium falciparum Sir2A binding compounds – biochemical, small-molecule microarray, 635 nm fluorescence, primary screen (AID 1098); settings: fluorescence 635 nm, higher = more signal;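 further: score merges spot fluorescence intensity with its signal-to-noise ratio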
[2] = probe aDKK1 binding to arrayed compounds – biochemical, biotinylated probe, 635/667 nm fluorescence, primary screen (AID 1099); settings: small-molecule microarray, higher = more signal;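 further: score merges 667nm spot fluorescence with signal to noise across triplicate slides; reference of the scale not given here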
[3] = probe aCHRDL2 binding to arrayed compounds – biochemical, biotinylated probe, 635/667 nm fluorescence, primary screen (AID 1100); settings: small-molecule microarray, higher = more signal
[4] = change in splice reporter luminescence, either direction, cell-based, HEK293, spliceosome inhibition project, primary screen (AID 1101); settings: HEK293 splicing luciferase reporter, 24 h, higher = more signal, called active from +8 up or from −8 down;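 further: HEK293 cells carrying a splicing-competent luciferase reporter gene; test concentration not given here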
[5] = target: Fibroblast growth factor 10 (Homo sapiens) (UniProt O15520); experiment: compounds binding fibroblast growth factor 10 – biochemical, small-molecule microarray, 635 nm fluorescence, primary screen (AID 1102); settings: FGF10 binding, fluorescence 635 nm, higher = more signal
Fibroblast growth factor 10 (Homo sapiens), sequence (O15520 whole entry, looked up): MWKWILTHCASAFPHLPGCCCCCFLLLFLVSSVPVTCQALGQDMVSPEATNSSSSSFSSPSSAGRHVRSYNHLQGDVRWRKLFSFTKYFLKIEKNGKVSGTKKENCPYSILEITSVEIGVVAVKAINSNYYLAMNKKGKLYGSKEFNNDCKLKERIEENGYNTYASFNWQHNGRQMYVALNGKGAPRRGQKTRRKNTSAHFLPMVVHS

[6] = test system: glycogen synthase kinase-3 (GSK3A per assay name; protocol says GSK3B); experiment: compounds binding glycogen synthase kinase-3 – biochemical, small-molecule microarray, 635 nm fluorescence, GSK3A, primary screen (AID 1103); settings: fluorescence 635 nm, higher = more signal; further: the record names both GSK3A and GSK3B
[7] = target: Epidermal growth factor receptor (Homo sapiens) (UniProt P00533); experiment: compounds binding epidermal growth factor receptor – biochemical, small-molecule microarray, 635 nm fluorescence, primary screen (AID 1104); settings: EGFR binding, higher = more signal;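 further: score merges 667 nm emission intensity with spot signal to noise over triplicate slides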
Epidermal growth factor receptor (Homo sapiens), sequence (P00533 whole entry, looked up): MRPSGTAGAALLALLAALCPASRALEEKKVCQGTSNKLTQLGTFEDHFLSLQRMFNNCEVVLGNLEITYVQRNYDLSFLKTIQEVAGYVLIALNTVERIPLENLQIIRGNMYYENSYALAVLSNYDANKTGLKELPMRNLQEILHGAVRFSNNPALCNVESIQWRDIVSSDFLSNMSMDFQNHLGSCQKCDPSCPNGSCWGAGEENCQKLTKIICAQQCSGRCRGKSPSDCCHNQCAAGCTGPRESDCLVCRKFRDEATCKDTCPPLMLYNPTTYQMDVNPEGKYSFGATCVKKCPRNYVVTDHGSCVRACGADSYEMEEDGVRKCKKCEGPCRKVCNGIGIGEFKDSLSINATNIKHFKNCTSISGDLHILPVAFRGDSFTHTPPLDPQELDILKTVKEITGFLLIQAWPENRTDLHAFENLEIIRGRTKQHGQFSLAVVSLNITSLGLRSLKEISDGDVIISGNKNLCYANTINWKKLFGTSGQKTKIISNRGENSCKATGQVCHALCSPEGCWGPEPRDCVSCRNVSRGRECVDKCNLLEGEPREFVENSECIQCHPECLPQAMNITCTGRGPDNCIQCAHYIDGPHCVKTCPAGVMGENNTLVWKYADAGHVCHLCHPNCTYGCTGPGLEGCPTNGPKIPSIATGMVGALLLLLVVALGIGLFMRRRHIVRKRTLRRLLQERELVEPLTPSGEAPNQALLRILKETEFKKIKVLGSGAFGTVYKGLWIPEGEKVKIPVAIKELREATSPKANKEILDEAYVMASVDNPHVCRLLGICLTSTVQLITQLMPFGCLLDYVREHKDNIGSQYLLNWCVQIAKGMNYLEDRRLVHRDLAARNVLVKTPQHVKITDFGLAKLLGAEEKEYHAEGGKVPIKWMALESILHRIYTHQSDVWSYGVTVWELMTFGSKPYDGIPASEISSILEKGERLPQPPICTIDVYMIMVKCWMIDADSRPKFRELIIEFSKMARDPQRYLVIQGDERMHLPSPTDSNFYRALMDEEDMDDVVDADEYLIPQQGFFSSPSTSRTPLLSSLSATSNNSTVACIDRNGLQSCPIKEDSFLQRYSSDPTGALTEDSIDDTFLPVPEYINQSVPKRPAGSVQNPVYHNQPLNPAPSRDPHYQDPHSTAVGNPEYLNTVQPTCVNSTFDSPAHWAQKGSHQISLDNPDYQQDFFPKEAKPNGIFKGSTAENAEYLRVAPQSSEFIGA

[8] = target: Follistatin-related protein 3 (Homo sapiens) (UniProt O95633); experiment: compounds binding follistatin-related protein 3 – biochemical, small-molecule microarray, 635 nm fluorescence, primary screen (AID 1105); settings: FSTL3 binding, higher = more signal;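 further: score merges emission near 667 nm and signal to noise per printed spot across three slides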
Follistatin-related protein 3 (Homo sapiens), sequence (O95633 whole entry, looked up): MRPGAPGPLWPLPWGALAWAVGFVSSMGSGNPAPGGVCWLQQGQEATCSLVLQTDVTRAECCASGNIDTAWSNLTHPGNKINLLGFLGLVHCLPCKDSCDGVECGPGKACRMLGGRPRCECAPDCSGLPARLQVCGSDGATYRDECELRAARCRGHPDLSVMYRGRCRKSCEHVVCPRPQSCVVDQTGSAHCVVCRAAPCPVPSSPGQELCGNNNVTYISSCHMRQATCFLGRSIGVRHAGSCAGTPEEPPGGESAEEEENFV

[9] = target: Dickkopf-related protein 1 (Homo sapiens) (UniProt O94907); experiment: small molecules binding DKK1 protein – biochemical, small-molecule microarray, 635 nm fluorescence scan, primary screen (AID 1106); settings: higher = more signal;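 further: score merges emission near 667 nm with signal to noise over three replicate slides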
Dickkopf-related protein 1 (Homo sapiens), sequence (O94907 whole entry, looked up): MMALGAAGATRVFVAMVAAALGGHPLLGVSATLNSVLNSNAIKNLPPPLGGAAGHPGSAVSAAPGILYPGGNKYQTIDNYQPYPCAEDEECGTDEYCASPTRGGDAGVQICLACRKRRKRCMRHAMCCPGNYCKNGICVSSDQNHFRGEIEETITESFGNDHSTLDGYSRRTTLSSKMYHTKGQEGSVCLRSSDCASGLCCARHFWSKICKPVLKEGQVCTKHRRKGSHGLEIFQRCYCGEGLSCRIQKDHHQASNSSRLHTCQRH

[10] = test system: Inhibin beta A chain (activin A); experiment: small molecules binding activin A – biochemical, small-molecule microarray, 635 nm fluorescence scan, primary screen (AID 1107); settings: INHBA, higher = more signal;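 further: mouse activin A protein probed at 4.33 µg/mL on printed slides; score merges bound-protein fluorescence near 667 nm with spot signal-to-noise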

| SMILES | composite z-score [1] | composite z-score [2] | composite z-score [3] | z-score [4] | composite z-score [5] | composite z-score [6] | composite z-score [7] | composite z-score [8] | composite z-score [9] | composite z-score [10] |
| --- | --- | --- | --- | --- | --- | --- | --- | --- | --- | --- |
| COc1ccc([Si](C)(C)[C@@H]2[C@@H](CC(=O)N3CCC[C@H]3CO)O[C@]3(C(=O)N(Cc4cccc(N5CCCCC5=O)c4)c4ccccc43)[C@H]2C)cc1 | 1.29 | -0.246 | -0.115 | 0.238 (inactive) | 0.32 | 0.523 | 0.0941 | 0.747 | 0.414 | 0.27 |
| COC(=O)C(CC#Cc1ccc2c(c1)[C@]1(C(=O)N2)[C@H](C(=O)N2CCc3cc(OC)c(OC)cc3C2)[C@H]2C(=O)O[C@H](c3ccccc3)[C@H](c3ccccc3)N2[C@@H]1c1ccccc1OCCO)C(=O)OC | 1.3 | 0.581 | 0.623 | 0.234 (inactive) | 0.954 | 1.34 | 0.529 | 1.28 | 0.627 | -0.592 |
| [N-]=[N+]=Nc1ccccc1C[C@@]1(C(=O)NCc2ccccc2)N=C(c2ccc(OCCCO)cc2)O[C@@H]1c1ccccc1N=[N+]=[N-] | 1.07 | 0.61 | 1.01 | -0.457 (inactive) | 1.1 | 0.913 | 0.0359 | 0.309 | -0.0102 | 1.04 |
| CN(C)CCCCNC(=O)[C@H]1C[C@H]2C(=O)N3CCC[C@H]3C(=O)N2[C@H]1c1cccc(OCCO)c1 | 1.67 | 0.0092 | 0.833 | -0.0803 (inactive) | 0.425 | 0.676 | -0.497 | -0.0327 | -0.0023 | 0.0098 |
| COc1cc(OC)c(C(O)C2C=CC3C(=O)N(c4ccccc4)C(=O)C3N2Nc2ccc(C(C)C)cc2)cc1Br (stereo not given) | 0.891 | 0.671 | 0.605 | -0.603 (inactive) | 0.909 | 1.3 | 0.21 | 0.839 | 0.245 | 0.735 |
| [N-]=[N+]=Nc1ccccc1[C@@H]1OC(c2ccc(OCCCO)cc2)=N[C@]1(CCS(=O)(=O)c1ccccc1)C(=O)NCC(O)CO (stereo not given in full) | 1.73 | -0.181 | 0.72 | -0.633 (inactive) | -0.176 | 0.434 | -0.586 | -0.332 | -0.328 | 0.693 |
| C[C@@H]1NC(=O)C([C@@H](C)OCc2ccccc2)NC(=O)[C@@]23C(=O)N[C@@H](Cc4ccccc4)C2[C@H](C)[C@@]2(C)O[C@H]2C3/C=C/C/C=C\CNC1=O (stereo not given in full) | 1.58 | -0.76 | -0.751 | 0.531 (inactive) | 0.224 | -0.297 | -0.506 | 0.11 | 0.382 | 1.44 |
| COc1ccc([Si](C)(C)[C@H]2[C@H](CC(=O)N3Cc4ccccc4C[C@H]3CO)O[C@@]3(C(=O)N(C)c4c(Br)cc(C)cc43)[C@@H]2C)cc1 | 0.842 | -0.149 | -0.246 | -1.97 (inactive) | 1.19 | 0.332 | 0.552 | 1.09 | 0.474 | 0.96 |
| CC1=C([C@H](O)CCc2ccccc2)[C@H](CO)n2c(=O)n(-c3ccccc3)c(=O)n2C1 | -0.385 | -0.204 | -0.48 | -1.04 (inactive) | 0.233 | 0.196 | 0.167 | -0.0401 | 0.231 | 0.472 |
| C=CCC(OC(C)=O)[C@@H]1[C@@H](N(Cc2cccc3ccccc23)C(=O)Cc2ccc(OC)cc2)c2cc(OCCCO)ccc2N1C(=O)Cc1ccc2ccccc2c1 (stereo not given in full) | 0.067 | -0.237 | 0.087 | -0.738 (inactive) | -0.0821 | -0.227 | 0.0289 | 0.404 | 0.073 | 0.68 |
| CC1CC/C=C\[C@H]2OC34C=CCN(Cn5nnc6ccccc65)C(=O)[C@H]3N(CCCCCCO)C(=O)[C@@H]4C2C(=O)O1 (stereo not given in full) | 0.765 | -0.252 | 0.794 | 0.468 (inactive) | -0.835 | -0.759 | -0.951 | -1.23 | -1.36 | -0.306 |
| O=C(NCc1ccccc1)[C@@H]1c2ccccc2C(=O)N(Cc2ccc(OC(F)(F)F)cc2)[C@H]1c1ccc(CO)cc1 | 1.34 | 0.658 | -0.0614 | -1.19 (inactive) | -0.354 | 0.37 | -0.942 | -0.88 | -0.808 | -0.187 |
| C=C(/C(=C/C[C@@H](OC(C)=O)c1cccc(OCCO)c1)c1cnc2ccccc2c1)C(C)C | 0.85 | -0.268 | 0.0363 | -0.664 (inactive) | 0.706 | 0.612 | 0.324 | 1.37 | 0.625 | 1.56 |
| NC(=O)N1C(=O)C2C(C1=O)C1C=C(CCCO)C2C(c2ccc(CN3CCCC3)cc2)N1Cc1sc2ccccc2c1Cl (stereo not given) | 0.0883 | -0.291 | 0.233 | -0.497 (inactive) | 0.528 | -0.42 | -0.243 | -0.744 | -0.29 | -0.0473 |
